Sampled rows, rich in hits. Any-hit rate of the full collection: about 6%.
D3 antag: antagonists of human D3 dopamine receptor. P35462. D3R cells, DiscoveRx beta-arrestin luminescence, antagonist mode; hits give low values. max response, negative = inhibition, %. actives 2.5% (n = 360,000); in the data active = max response below about -50%; inconclusive = no clear call, values can overlap the other calls
Target sequence (P35462 whole entry, looked up): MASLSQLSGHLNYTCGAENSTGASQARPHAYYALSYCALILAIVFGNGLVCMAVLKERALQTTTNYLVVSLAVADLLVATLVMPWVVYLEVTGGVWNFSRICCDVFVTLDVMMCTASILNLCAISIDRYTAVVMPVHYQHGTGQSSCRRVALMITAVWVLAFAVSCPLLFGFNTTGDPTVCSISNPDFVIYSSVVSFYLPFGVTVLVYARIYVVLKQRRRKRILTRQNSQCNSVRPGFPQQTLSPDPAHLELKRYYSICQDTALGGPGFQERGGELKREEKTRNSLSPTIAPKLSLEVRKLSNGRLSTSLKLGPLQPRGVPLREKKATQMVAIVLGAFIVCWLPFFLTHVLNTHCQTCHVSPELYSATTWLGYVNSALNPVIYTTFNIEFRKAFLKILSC
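Cells plated overnight at 1500 cells/well, then exposed to library compounds with dopamine controls for 90 minutes at 37 degrees C. DiscoveRx reagent added for 30–60 minutes at room temperature; luminescence read, quantitative HTS format.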
D3 ag: D3 dopamine receptor (human) agonism; D3R DiscoveRx beta-arrestin cells, luminescence, 90 min; P35462; max activation, %; actives 0.58% (n = 410,000); in the data active = max activation above about 30%
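Agonist-mode cell screen: cells plated at 1500/well and incubated overnight at 37 °C, then exposed to library compounds for 90 min at 37 °C. Detection reagent was added for 30–60 min at room temperature, and luminescence was read.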
D1 PAM: potentiators of human D1 dopamine receptor; AID 504651; actives 0.036% (n = 360,000); HEK293 TREx D1 cells, calcium flux, dopamine EC20 potentiation; potentiation, % at 10 µM; in the data active = potentiation above about 30%
D1 antagonist: human D1 dopamine receptor antagonism | P21728 | HEK293 TREx D1 cells, calcium flux, dopamine EC80; hits give low values | activity change, negative = inhibition, % at 10 µM | actives 3.2% (n = 360,000); in the data active = activity change below about -30%
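Tetracycline-induced HEK293 Trex D1 cells, force-coupled to calcium, dye-loaded; compounds added and read 180 s, then EC80 dopamine added and calcium flux tracked kinetically another 180 s.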
D1 ag: activates the human D1 dopamine receptor; AID 504660; activation, % at 2 µM; HEK293 T-REx D1 cells, calcium flux, agonist mode; actives 1% (n = 360,000); P21728; in the data active = activation above about 30%
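Agonism was scored from calcium flux recorded over 180 s (1 read/s) after pintool compound addition, following a 10-cycle baseline. Cells were inducible force-coupled HEK293 TREx D1, plated overnight at 30 C and loaded with no-wash calcium dye.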
Each line names hits and unclear results; the compound was inactive in the other large screens; ! = a repeat was not active.

CC1CCN(C(=O)Cn2c(=O)oc3cc(S(=O)(=O)N4CCCCC4)ccc32)CC1	D1 PAM 48!
COc1cc(/C=N/NC(=O)C(=O)NCc2cccnc2)ccc1O	none
CCOc1ccc(NC(=O)CSc2nnc(Cn3cnc([N+](=O)[O-])n3)n2CC)cc1	D1 antagonist -38
Cc1cc(C)cc(NC(=O)CCC(=O)N2CCSc3ccccc32)c1	D1 antagonist -58!
CCCOc1cccc(C2c3c(oc4ccc(F)cc4c3=O)C(=O)N2c2nc(C)c(C(C)=O)s2)c1 (configuration not stated)	none (no result: D3 antag)
CCc1cccc(CC)c1NC(=S)Nc1cccc(Cl)c1Cl	none
Cc1ccc(C)n1-c1c(C(=O)NCCCN2CCN(c3ccc(F)cc3)CC2)sc2ncccc12	D1 antagonist -56 (no result: D3 antag)
CCS(=O)(=O)N1CCc2cc(C(=O)N3CCN(c4ccc(OC)cc4)CC3)ccc21	none (no result: D3 antag)
N#C/C(=N\Nc1ccccc1)C(N)=S	none
COc1cc(C(=O)NC2CC(=O)N(c3cccc(F)c3)C2)cc(OC)c1OC (configuration not stated)	none (no result: D3 antag, D1 antagonist)
CCOc1ccc2ncc(S(=O)(=O)c3ccccc3)c(N3CCN(c4ccccc4)CC3)c2c1	none (no result: D1 PAM, D1 antagonist, D1 ag)
CCCNS(=O)(=O)c1ccc(OCC(=O)Nc2ccc3c(c2)OCO3)cc1	none
c1ccc2c(-c3c[nH]c4ccccc34)c3ccccc3nc2c1	D3 antag -53
CN(C)S(=O)(=O)c1ccc(Cl)c(C(=O)NC2CCN(Cc3ccccc3)C2)c1 (configuration not stated)	D3 antag -59
Cc1ccc(C2C(C(=O)c3cccs3)=C(O)C(=O)N2c2nnc(C)s2)cc1 (configuration not stated)	D1 ag 140.8
Cn1nc([N+](=O)[O-])c(C(C#N)c2ccccn2)c(Cl)c1=O (configuration not stated)	D3 antag inconclusive
CCOc1ccc(NC(=O)C(C)Sc2nnnn2C)cc1 (configuration not stated)	D1 antagonist -31.7
O=C(CN1CCC(n2nnc3cc(F)ccc32)CC1)NCCc1nc2ccccc2[nH]1	D3 antag -65
CC(=O)N1N=C(c2cccc([N+](=O)[O-])c2)OC1(C)CC(=O)Nc1ccccc1 (configuration not stated)	D1 antagonist -77
Cc1cc(O)c(NC(=O)c2cc([N+](=O)[O-])ccc2Cl)cc1C	none
COc1ccc(Oc2ccc(/C=N/NC(=O)c3cccnc3)cc2[N+](=O)[O-])cc1	D1 antagonist -43
COc1ccc(C(NC(=O)C2CCN(CCCc3ccccc3)CC2)c2ccccn2)cc1 (configuration not stated)	none (no result: D1 PAM, D1 antagonist, D1 ag)
CCOC(=O)N1CCN(C(=O)c2ccc3c(c2)N(Cc2ccccc2F)C(=O)c2ccccc2S3(=O)=O)CC1	none (no result: D3 antag)
CCOC(=O)N1CCN(S(=O)(=O)c2ccc(C(=O)Nc3nnc(C)o3)cc2)CC1	D3 antag -51.5
Cc1nc(N2CCN(c3ccccn3)CC2)c2c(C)c(C(=O)Nc3ccccc3F)sc2n1	none
Cc1cc(C)cc(-n2c(SCC(=O)Nc3ccccc3F)nc3c(oc4ccccc43)c2=O)c1	none (no result: D3 antag)
COc1ccc(Cl)cc1NC(=O)N1CCC(CN2CCc3ccccc3C2)CC1	none (no result: D3 antag)
CCOC(=O)c1cccc(NC(=O)Nc2ccc3c(c2)N(C)C(=O)c2ccccc2S3)c1	none (no result: D3 antag)
O=[N+]([O-])c1ccc(CN2CCSCC2)cc1	D1 antagonist -33
CC1CCN(C(=O)CSc2nnc(NC(=O)Nc3ccccc3)s2)CC1	none (no result: D3 antag, D1 antagonist)
O=C(/C=C/c1cccs1)NCc1cccs1	none (no result: D1 PAM, D1 antagonist, D1 ag)
Cc1cccc(-c2nn3c(=O)cc(CN4CCN(S(=O)(=O)c5ccc(Cl)cc5)CC4)nc3s2)c1	none (no result: D3 antag)
OC(c1ccccc1)(c1ccccc1)C1CCN(CCCOc2ccc(F)cc2)CC1	D3 antag -95 (no result: D1 PAM, D1 antagonist, D1 ag)
Cn1cnc([N+](=O)[O-])c1S(=O)(=O)c1ccc(Cl)cc1	D3 antag -68
Cc1cccc(C)c1-n1ncc(C(=O)NCCCN2CCC(C)CC2)c1C1CCN(C(=O)OC(C)(C)C)CC1	none (no result: D3 antag)
O=C(Nc1ccc([N+](=O)[O-])cc1)Nc1nc(-c2ccc(Cl)s2)cs1	D1 antagonist -47
Cn1c2c(c(=O)n(C)c1=O)C(c1cccc(O)c1)CC(=O)N2 (configuration not stated)	none (no result: D3 antag)
CCOC(=O)N1CCC(NC(=O)c2cc(COc3ccccc3SC)on2)CC1	D1 antagonist -33
CCN(C(=O)c1cc2c(=O)oc3ccccc3c2s1)c1ccc(C)c(C)c1	none (no result: D3 antag)
O=S(=O)(c1ccc(F)cc1)N1CCC(N2CCCCCC2)CC1	D3 antag -50.1
CC(=O)Nc1ccc(OS(=O)(=O)c2ccc(C(C)(C)C)cc2)cc1	D1 antagonist -56 (no result: D3 antag, D3 ag)
CCC(=O)c1ccc(OCC(=O)OCC(=O)NC2CCCCCCC2)cc1	D1 antagonist -39.0
CCCCN(C)CCNC(=O)c1ccc2c(=O)n(CCc3ccccc3)c(=O)[nH]c2c1	none (no result: D3 antag)
CC1=C(C(=O)Nc2ccc(C)cc2C)C(c2ccc(C(=O)O)cc2)n2nc(SCc3ccccc3)nc2N1 (configuration not stated)	D1 antagonist -59 (no result: D3 antag)
COc1ccc(OC)c(Nc2nc(=O)c3cccnc3s2)c1	none
CC1CCN(S(=O)(=O)c2ccc3c(c2)C(Cl)(Cl)C(=O)N3)CC1	D3 antag -70 (no result: D1 PAM, D1 antagonist, D1 ag)
COc1ccccc1Nc1nc(NCc2ccco2)c2ccccc2n1	D1 antagonist -93
CSc1ccc(CN2CCN(Cc3ccc([N+](=O)[O-])cc3)CC2)cc1	D3 antag inconclusive, D1 antagonist -37.2
CS(=O)(=O)c1ccc(C(=O)OCC(=O)NCc2cccs2)cc1[N+](=O)[O-]	D3 antag -60 (no result: D1 PAM, D1 antagonist, D1 ag)
O=C(NCc1ccc2c(c1)OCO2)c1cc(-c2ccccc2Cl)on1	D3 antag -59
COCCNC(=O)C(=O)Nc1cc2c3c(c1)CCC(=O)N3CCC2	D1 antagonist -31
CCN1C(=O)C(Cc2nc3ccccc3c(=O)n2C)c2cc(C)ccc21 (configuration not stated)	none (no result: D3 antag)
Cc1ccccc1Cn1c(=O)n(Cc2ccc(Cl)cc2)c(=O)c2cccnc21	none (no result: D3 antag)
Cc1ccc2oc3c(c(=O)c2c1)C(c1ccc(F)cc1)N(Cc1ccc2c(c1)OCO2)C3=O (configuration not stated)	none (no result: D3 antag)
O=C(COC(=O)C1CCN(S(=O)(=O)c2cc([N+](=O)[O-])ccc2Cl)CC1)Nc1ncc(Cl)cc1Cl	D1 antagonist -34
CC(=O)C1=C(O)C(=O)N(c2ccc(S(N)(=O)=O)cc2)C1c1ccc([N+](=O)[O-])cc1 (configuration not stated)	D3 antag -81
O=C(NCc1cccnc1)/C(=C\c1ccc(-c2cccc(Cl)c2)o1)S(=O)(=O)c1ccccc1	D3 antag -50
CCOC(=O)c1ccc(OCCN2C[C@H](O)[C@@H](O)[C@H](O)[C@H]2CO)cc1	none (no result: D3 antag, D1 PAM, D1 antagonist, D1 ag)
COc1ccc(CNc2nc(-c3ccco3)nn2C(=O)CC(C)C)cc1	none (no result: D3 antag)
CC(C)C(=O)OCc1cc(=O)n2nc(C3CC3)sc2n1	none (no result: D3 antag)
CSCCC(NS(=O)(=O)c1ccccc1)C(=O)OCc1nc2ccsc2c(=O)[nH]1 (configuration not stated)	none
O=C(NCCN1CCCCC1)c1cc2ccccc2[nH]1	D3 antag -71.9
Cc1cc(Cl)cc(Cl)c1OCCN1CCCC1	D1 antagonist -31
COc1ccc2c(c1)CCCN2C(N)=O	none
Cc1cc(Cl)ccc1OCC(=O)OC(C)C(=O)N(C)C (configuration not stated)	none
